For 69 molecules, activity change vs negative control results are on record in PubChem BioAssay AID1946 (Johns Hopkins Ion Channel Center, 2009).

Molecules are shown by their SMILES. Screen size: about 2,400 compounds; about 180 (7.5%) were called active. The sample as a whole holds a higher share of actives than the screen did. Values without a mark were called inactive.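 The calls were made as follows: active = readout below zero, meaning a drop past 3 SD under the dofetilide-free negative control mean; inactive = the rest.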

The target in the assay is Potassium voltage-gated channel subfamily KQT member 2 (Rattus norvegicus) (UniProt O88943). The assay is described as follows: rat KCNQ2 channel inhibition by compounds alone, confirmation, counter-screen for hERG block protector project, cell-based, CHO, FluxOR thallium flux (AID 1946). Conditions: CHO-KCNQ2 cells, FluxOR thallium flux fluorescence; at 10 µM; hits give low values; zero marks the 3-SD hit cutoff. For orientation: Counterscreens check selectivity or assay interference.
Chain of Potassium voltage-gated channel subfamily KQT member 2 (Rattus norvegicus) (O88943 whole entry, looked up): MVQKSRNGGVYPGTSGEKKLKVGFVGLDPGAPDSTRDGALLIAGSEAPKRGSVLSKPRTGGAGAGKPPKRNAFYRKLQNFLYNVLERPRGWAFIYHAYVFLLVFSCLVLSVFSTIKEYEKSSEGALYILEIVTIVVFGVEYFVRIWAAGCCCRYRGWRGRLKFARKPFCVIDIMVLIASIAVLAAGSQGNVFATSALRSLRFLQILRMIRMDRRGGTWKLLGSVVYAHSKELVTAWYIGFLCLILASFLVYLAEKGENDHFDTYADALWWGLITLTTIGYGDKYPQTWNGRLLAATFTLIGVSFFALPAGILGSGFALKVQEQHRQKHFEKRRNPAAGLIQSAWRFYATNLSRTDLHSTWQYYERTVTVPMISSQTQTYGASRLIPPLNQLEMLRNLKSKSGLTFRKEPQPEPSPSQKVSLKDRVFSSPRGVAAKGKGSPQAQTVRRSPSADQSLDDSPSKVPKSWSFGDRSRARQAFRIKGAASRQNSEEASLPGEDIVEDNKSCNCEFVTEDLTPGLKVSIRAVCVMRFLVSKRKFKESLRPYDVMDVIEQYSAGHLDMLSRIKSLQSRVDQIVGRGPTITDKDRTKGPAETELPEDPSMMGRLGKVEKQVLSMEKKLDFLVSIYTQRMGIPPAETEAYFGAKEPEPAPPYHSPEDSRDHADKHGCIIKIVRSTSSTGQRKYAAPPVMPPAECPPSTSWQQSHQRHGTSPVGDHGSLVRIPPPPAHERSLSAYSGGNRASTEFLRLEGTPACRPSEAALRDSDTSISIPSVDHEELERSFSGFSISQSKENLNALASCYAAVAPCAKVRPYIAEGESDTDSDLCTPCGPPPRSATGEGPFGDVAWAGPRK
As to `CC1=NN(C(=O)c2ccc(Cl)cc2)C(O)(c2ccccc2)C1` (centres undefined), the activity change vs negative control was 16%.

Regarding `COc1ccc(C(=O)CC(=O)C(=O)Nc2ccccc2)cc1`, the activity change vs negative control is 32.5%.

Take `CC1=NN(c2ccccc2)C(=O)C1C(=O)c1ccc(Cl)cc1` (centres undefined): the activity change vs negative control is 28.9%.

In the case of `O=c1c2ccc(Cl)cc2[nH]c(=S)n1CCC1=CCCCC1`, the activity change vs negative control is 32.4%.

`Cc1nnc(SCC(=O)Nc2nccs2)n1N`: the activity change vs negative control is 10.1%.

In the case of `CCOC(=O)C1=C(N)Oc2cc(O)ccc2C1c1cccnc1` (centres undefined), the activity change vs negative control is -1.7% (active).

As to `O=S(=O)(NC(=S)NC1CCCCC1)c1ccc(Cl)cc1`, the activity change vs negative control is 34.4%.

`CON/C=N/C(=S)Nc1ncc(C(F)(F)F)cc1Cl`: the activity change vs negative control was 51.1%.

Regarding `O=C(COc1ccc(Br)cc1Cl)NC(=S)N1CCc2ccccc21`, the activity change vs negative control is 9.4%.

For `O=C(Nc1cccnc1)c1ccc(COc2cc(Cl)ccc2Cl)o1`, the activity change vs negative control is -5.5% (active).

For the molecule `O=C(NC(=S)N1CCN(c2ccccc2)CC1)c1ccccc1`, the activity change vs negative control is 33.2%.

With `CC(=O)c1c(N2CCN(Cc3ccccc3)CC2)[nH]c(-c2ccccc2)nc1=S`, the activity change vs negative control is 50.5%.

For the molecule `Cc1nc2ccccc2n1-c1ccccc1`, the activity change vs negative control is 19.5%.

Regarding `O=c1c(-c2ccccc2)nc(-c2ccccc2)cn1O`, the activity change vs negative control is 88.1%.

Regarding `C=CCN(CC=C)C(=S)NC(=O)c1ccc(OC)cc1`, the activity change vs negative control was 31.6%.

As for `Cc1cccc(OCC(=O)NC2CCCc3ccccc32)c1C` (centres undefined), the activity change vs negative control is -10.6% (active).

For the molecule `CSC(=S)N/N=C/c1ccccc1`, the activity change vs negative control was 71%.

Turning to `O=c1c(O)c(-c2ccc3c(c2)OCO3)oc2ccccc12`, the activity change vs negative control was 35%.

Take `CCOC(=O)c1n[nH]n2c1nc(=S)c1ccccc12`: the activity change vs negative control was 77.4%.

Turning to `CCOc1ccc2nc(/N=C/c3nc(-c4ccc(Br)cc4)oc3O)sc2c1`, the activity change vs negative control was 13.7%.

For `COc1ccccc1C(=O)NNC(=O)C(=O)Nc1ccc(C)c(Cl)c1`, the activity change vs negative control was 148%.

With `Cc1ccc(C(=O)NC(=S)N(C)Cc2ccccc2)cc1`, the activity change vs negative control was 28.6%.

On to `CCOC(=O)Cn1cc(C=O)c2ccccc21`, for which the activity change vs negative control was 8.6%.

With `COc1ccc(C(=O)NC2CC3CCCC(C2)N3Cc2ccccc2)cc1` (centres undefined), the activity change vs negative control was 3.9%.

With `Cn1cc(/C=N/n2cnc3scc(-c4ccc(Cl)cc4)c3c2=O)c2ccccc21`, the activity change vs negative control was 9%.

As to `O=C1NC(=S)S/C1=C\c1ccc2ccccc2c1`, the activity change vs negative control is 75.1%.

On to `COc1ccc(-c2csc(NC(=S)NC(=O)c3ccco3)n2)cc1`, for which the activity change vs negative control is 21.1%.

In the case of `CCOC(=O)c1sc2ncnc(NCc3ccco3)c2c1C`, the activity change vs negative control was 66.3%.

As to `Cc1ccccc1C(=O)Nc1nc(=S)ss1`, the activity change vs negative control was 82.2%.

As to `CN1C(=O)c2ccc(C(=O)NCc3ccccc3)cc2C1=O`, the activity change vs negative control was 10.5%.

`Fc1ccc(NC(=S)Nc2nccs2)cc1`: the activity change vs negative control is 16.4%.

Take `O=C(NC(=S)Nc1ccccc1F)c1ccc(Br)o1`: the activity change vs negative control is 81.1%.

As to `CCc1nc(C)ccc1OCC(=O)N1CCc2c([nH]c3ccccc23)C1c1ccccn1` (centres undefined), the activity change vs negative control was -3.7% (active).

As to `Cc1ccc(Nc2cc(C)nn2-c2nc(C)cc(=O)[nH]2)cc1`, the activity change vs negative control was 83.1%.

With `O=C(N/N=C/c1ccccn1)c1cc(-c2ccc(Br)cc2)nc2ccccc12`, the activity change vs negative control was -4.7% (active).

As for `C=CCn1c(=S)[nH]c2scc(-c3cccs3)c2c1=O`, the activity change vs negative control is 121%.

As to `C=Cc1ccc(Cn2c(=O)n(CCCOC)c(=O)c3sccc32)cc1`, the activity change vs negative control is -5.9% (active).

Regarding `CC(C)N(Cc1ccccc1)C(=S)NC(=O)C1(C)CC1(Cl)Cl` (centres undefined), the activity change vs negative control was 53.8%.

Regarding `Cc1ccc(/C(O)=C2\C(=O)C(=O)N(Cc3cccnc3)C2c2ccccc2[N+](=O)[O-])cc1` (centres undefined), the activity change vs negative control was -1.5% (active).

Turning to `O=C1CC(C(=O)N2CCOCC2)C2(CCCCC2)O1` (centres undefined), the activity change vs negative control was -1% (active).

Regarding `CC(C)n1c(=S)[nH]c2scc(-c3cccs3)c2c1=O`, the activity change vs negative control is 119%.

With `CN(C)S(=O)(=O)c1cccc(C(=O)Nc2cccnc2)c1`, the activity change vs negative control was 8%.

Take `COC(=O)CNc1nc(Cl)nc(Nc2ccc(C)cc2)n1`: the activity change vs negative control is -0.4% (active).

Take `CC(/C=C1\SC(=S)N(NS(=O)(=O)c2ccc(C)cc2)C1=O)=C\c1ccccc1`: the activity change vs negative control was 32.4%.

Take `S=c1nc(SCc2ccccc2)[nH]c2ccccc12`: the activity change vs negative control is 95.4%.

As for `Cc1cc(-c2csc3nc[nH]c(=S)c23)cc(C)c1C`, the activity change vs negative control was 55.1%.

For the molecule `CCCCC1(O)CC(C(F)(F)F)=NN1C(=O)COc1ccccc1` (centres undefined), the activity change vs negative control is -7.8% (active).

As for `CCOc1ccc(NC(=S)NS(=O)(=O)c2cc(Br)ccc2OCC)cc1`, the activity change vs negative control was 50.4%.

`c1ccc(CCCNc2ncnc3nc[nH]c23)cc1`: the activity change vs negative control was 61.8%.

Consider `O=C(CCCc1c[nH]c2ccccc12)Nc1ccc(S(=O)(=O)Nc2ncccn2)cc1`, for which the activity change vs negative control was -0.6% (active).

Turning to `CCN(CC)c1ccc(NC(=S)NC(=O)c2cccs2)cc1`, the activity change vs negative control is 18.4%.

As for `COc1ccc(C(=O)NNC(=O)CSc2nnc(COc3ccccc3)n2C)cc1`, the activity change vs negative control is 6%.

Regarding `O=C1c2ccccc2NC(c2ccc(Br)s2)N1O` (centres undefined), the activity change vs negative control was 92.4%.

Consider `COC(=O)Cn1c(=O)c(=O)n(CC(=O)OC)c2ccccc21`, for which the activity change vs negative control was -3.8% (active).

On to `COc1ccccc1-n1cnc2cc(NS(=O)(=O)c3ccc(Br)cc3)ccc21`, for which the activity change vs negative control was -2.5% (active).

Consider `Cc1ccc(-c2c(=O)n(O)c3ccccc3[n+]2[O-])cc1`, for which the activity change vs negative control is 88.6%.

In the case of `O=C(Nc1cccnc1)c1ccc(COc2ccccc2Br)o1`, the activity change vs negative control is 7.9%.

Take `COCCCn1c(=S)[nH]c2c(sc3ccccc32)c1=O`: the activity change vs negative control is 12.3%.

Regarding `Cc1csc(NC(=O)c2cc3c(s2)CCCC3)n1`, the activity change vs negative control was 49.2%.

Consider `CCC(=O)N(CC)c1nc(-c2ccc(OC)cc2)cs1`, for which the activity change vs negative control was 60.4%.

As to `Cc1cc(=O)oc2cc(OCC(=O)OCC(=O)NC(C)C)ccc12`, the activity change vs negative control was 12.7%.

As for `Cc1ccc(NC(=S)NC(=O)c2sc3ccccc3c2Cl)c(C(=O)O)c1`, the activity change vs negative control is 36.9%.

In the case of `O=C(NN1C(=O)C2C(c3ccccc3)C=CC(c3ccccc3)C2C1=O)c1cccc(Br)c1` (centres undefined), the activity change vs negative control is 10.8%.

Turning to `Oc1ccc(N2CCN(C(c3cccnc3)c3nnnn3Cc3ccccc3)CC2)cc1` (centres undefined), the activity change vs negative control is 19.3%.

`OC(CNCC(c1ccc(Cl)cc1Cl)c1c[nH]c2ccccc12)c1ccccc1` (centres undefined): the activity change vs negative control is -12% (active).

On to `CN(C(=S)NC(=O)c1ccc(Cl)cc1)C1CCCCC1`, for which the activity change vs negative control is 26.3%.

As for `Cn1ncc2c(NNC(=O)Cc3ccccc3)ncnc21`, the activity change vs negative control is 15.1%.

With `O=c1oc2ccccc2c(Cl)c1CN1CCCCC1`, the activity change vs negative control is 32.3%.

Take `CC(C)N1CC(C(=O)Nc2ccc(Cl)c(Cl)c2)CC1=O` (centres undefined): the activity change vs negative control was -0.8% (active).
